# In PubChem BioAssay:
# Values without a mark were called inactive. For part of these data: Entries with a potency or affinity are not part of this list. Calls of active or inactive are those of the source. Unless noted, the rule behind the calls is not given here.
# What was measured:
# [1] = antimalarial activity against Dd2 strain (AID 2302;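 active = growth inhibition above 50% at the single 2 µM test dose, taken to imply half-maximal potency below 2 µM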;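 note: 0% = DMSO untreated growth and 100% = chloroquine plus artemisinin killed control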); settings: P. falciparum Dd2 in RBCs, LDH growth readout, 72 h; at 2 µM; active compounds read high
# [2] = human hepatoma cell viability loss – ATP luminescence, cytotoxicity control for P. falciparum antimalarial project, primary screen (AID 2303;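 active = inhibition above 50%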;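 note: 0% = DMSO wells and 100% = digitonin-killed cells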); settings: HepG2 viability, 24-48 h, at 10 µM, active compounds read high
# [3] = target: L-lactate dehydrogenase (Plasmodium falciparum (isolate CDC / Honduras)) (UniProt Q27743); test: PfLDH activity inhibition – cell lysate, 3D7 strain, counter-screen for P. falciparum growth inhibition project (AID 2304);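 note: 0% = vehicle and 100% = reference inhibitor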; settings: P. falciparum 3D7 crude extract, LDH APAD/NBT absorbance; at 2 µM; active compounds read high
# [4] = inhibition of 3D7 malaria parasite growth – strain 3D7 (AID 2306);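 note: 0% = DMSO wells and 100% = chloroquine plus artemisinin control wells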; settings: P. falciparum 3D7 erythrocytic growth, LDH absorbance, 72 h; at 2 µM; active compounds read high
# [5] = target: Calcium-dependent protein kinase 1 (Plasmodium falciparum (isolate 3D7)) (UniProt P62344); test: PfCDPK1 kinase inhibitors, biochemical, TCAMS library (AID 1159585; cut-off not given, nearly all actives have IC50 up to about 0.98 µM;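 note: inhibitors leave more ATP so luminescence rises with inhibition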); settings: recombinant PfCDPK1, Kinase-Glo ATP depletion luminescence
# [6] = target: Plasmodium falciparum protein kinase 6 (PK6, PF3D7_1337100) (UniProt Q8IDW1); test: PfPK6 kinase inhibitors, biochemical, TCAMS library (AID 1159586); settings: recombinant PfPK6, Kinase-Glo ATP depletion luminescence
# [7] = target: Protein kinase 7 (PK7), Plasmodium falciparum 3D7 (PF3D7_0213400) (UniProt Q7YTF7); test: inhibition of Plasmodium PK7 catalytic activity – biochemical, TCAMS antimalarial set, Kinase-Glo luminescence (AID 1159587); settings: recombinant PfPK7, Kinase-Glo ATP depletion luminescence
# [8] = target: Calcium-dependent protein kinase 4 (Plasmodium falciparum (isolate 3D7)) (UniProt Q8IBS5); test: PfCDPK4 kinase inhibitors, biochemical, TCAMS library (AID 1159588; cut-off not given, nearly all actives have IC50 up to about 0.91 µM); settings: recombinant PfCDPK4, Kinase-Glo ATP depletion luminescence
# Sequence of Calcium-dependent protein kinase 4 (Plasmodium falciparum (isolate 3D7)) (Q8IBS5 whole entry, looked up): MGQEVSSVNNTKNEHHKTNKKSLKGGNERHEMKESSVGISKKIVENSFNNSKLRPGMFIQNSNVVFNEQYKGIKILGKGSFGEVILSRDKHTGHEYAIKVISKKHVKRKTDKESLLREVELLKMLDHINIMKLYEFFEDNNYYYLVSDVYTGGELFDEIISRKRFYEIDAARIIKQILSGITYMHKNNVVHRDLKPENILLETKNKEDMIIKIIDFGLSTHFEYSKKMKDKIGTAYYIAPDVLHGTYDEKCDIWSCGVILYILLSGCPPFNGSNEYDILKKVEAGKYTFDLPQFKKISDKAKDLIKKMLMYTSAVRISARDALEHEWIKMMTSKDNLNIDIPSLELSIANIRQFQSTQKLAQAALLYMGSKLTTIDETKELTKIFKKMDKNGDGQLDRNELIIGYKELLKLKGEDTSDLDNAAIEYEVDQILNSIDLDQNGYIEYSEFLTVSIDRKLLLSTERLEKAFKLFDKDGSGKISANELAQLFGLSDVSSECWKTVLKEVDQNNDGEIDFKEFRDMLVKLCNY
# Sequence of Calcium-dependent protein kinase 1 (Plasmodium falciparum (isolate 3D7)) (P62344 whole entry, looked up): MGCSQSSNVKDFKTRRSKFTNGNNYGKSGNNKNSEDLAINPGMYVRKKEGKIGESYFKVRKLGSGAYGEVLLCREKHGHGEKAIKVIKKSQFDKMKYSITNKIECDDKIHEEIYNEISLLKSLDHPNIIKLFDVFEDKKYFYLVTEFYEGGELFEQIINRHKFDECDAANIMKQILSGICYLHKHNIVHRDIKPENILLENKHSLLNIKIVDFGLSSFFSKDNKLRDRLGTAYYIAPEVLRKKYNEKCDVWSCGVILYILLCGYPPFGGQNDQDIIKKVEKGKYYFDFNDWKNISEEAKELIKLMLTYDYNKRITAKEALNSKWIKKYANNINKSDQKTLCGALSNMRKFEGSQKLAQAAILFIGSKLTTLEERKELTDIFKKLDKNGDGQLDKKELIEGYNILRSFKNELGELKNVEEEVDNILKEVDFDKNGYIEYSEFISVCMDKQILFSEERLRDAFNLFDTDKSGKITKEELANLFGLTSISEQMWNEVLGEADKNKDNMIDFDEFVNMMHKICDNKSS
# Sequence of L-lactate dehydrogenase (Plasmodium falciparum (isolate CDC / Honduras)) (Q27743 whole entry, looked up): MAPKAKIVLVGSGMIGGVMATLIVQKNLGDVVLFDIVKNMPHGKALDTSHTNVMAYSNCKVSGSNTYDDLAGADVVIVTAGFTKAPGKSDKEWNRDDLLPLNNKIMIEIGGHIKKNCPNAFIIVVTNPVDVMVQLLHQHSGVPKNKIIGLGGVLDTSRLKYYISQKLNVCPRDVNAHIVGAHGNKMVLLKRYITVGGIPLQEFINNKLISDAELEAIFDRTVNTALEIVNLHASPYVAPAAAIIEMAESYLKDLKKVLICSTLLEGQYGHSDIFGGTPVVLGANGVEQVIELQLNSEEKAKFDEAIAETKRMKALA
# Sequence of Protein kinase 7 (PK7), Plasmodium falciparum 3D7 (PF3D7_0213400) (Q7YTF7 1-343): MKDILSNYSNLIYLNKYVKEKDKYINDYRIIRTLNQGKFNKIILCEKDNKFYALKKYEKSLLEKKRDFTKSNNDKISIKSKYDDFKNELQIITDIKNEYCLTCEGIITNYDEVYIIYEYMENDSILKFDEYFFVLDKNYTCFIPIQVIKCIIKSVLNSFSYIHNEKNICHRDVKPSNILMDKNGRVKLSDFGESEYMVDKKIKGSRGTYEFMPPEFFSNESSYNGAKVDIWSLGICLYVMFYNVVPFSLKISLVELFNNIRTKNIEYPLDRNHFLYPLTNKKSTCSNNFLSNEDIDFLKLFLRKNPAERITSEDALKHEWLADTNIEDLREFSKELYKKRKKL
# Sequence of Plasmodium falciparum protein kinase 6 (PK6, PF3D7_1337100) (Q8IDW1 1-305): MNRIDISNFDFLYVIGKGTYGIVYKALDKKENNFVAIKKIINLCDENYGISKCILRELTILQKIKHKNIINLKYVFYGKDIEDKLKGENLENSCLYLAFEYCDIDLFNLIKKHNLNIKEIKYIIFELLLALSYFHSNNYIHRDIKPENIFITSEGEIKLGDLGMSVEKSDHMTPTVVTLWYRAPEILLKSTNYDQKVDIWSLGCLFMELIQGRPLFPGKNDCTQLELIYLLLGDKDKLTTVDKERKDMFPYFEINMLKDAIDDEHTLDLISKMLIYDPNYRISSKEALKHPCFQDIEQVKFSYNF
SMILES,growth inhibition [1],inhibition [2],inhibition [3],growth inhibition [4],outcome [5],outcome [6],outcome [7],outcome [8]
CCn1ccc2c(N3CCCCS3(=O)=O)cc(C(=O)N[C@@H](Cc3ccccc3)[C@H](O)CNC(C)(C)CCCC(C)C)cc21,98% (active),23%,-6%,96% (active),inactive,inactive,inactive,inactive
CCc1c(CCNCCCCCCNCCc2ccc(OC)cc2)ccc(OC)c1OC,-1%,16%,8%,98% (active),inactive,inactive,inactive,inactive
CC(C)CCN1CCCN(Cc2ccc(C(=O)Nc3ccc(C(C)(C)C)cc3)cc2)CC1,12%,49%,-1%,92% (active),inactive,inactive,inactive,inactive
O=c1cc(NCCCNC2CCCc3c2cc(Cl)c(Cl)c3Cl)[nH]c2ccccc12 (configuration not stated),64% (active),6%,-10%,100% (active),inactive,inactive,inactive,inactive
CN1CCC[C@H]1COc1ccc(CN2CC[C@H](NC(=O)c3ccc(Cl)c(Cl)c3)C2)cc1Br,20%,81% (active),-1%,101% (active),inactive,inactive,inactive,inactive
COc1ccccc1-c1csc(C(=O)NCC2CCN(Cc3ccc(C(C)(C)C)cc3)C2)c1 (configuration not stated),11%,29%,0%,93% (active),inactive,inactive,inactive,inactive
CC1CCC(C[C@@H](C(=O)N[C@H](C(=O)Nc2nccs2)[C@@H](C)O)[C@H](CCC(F)(F)F)N(O)C=O)CC1 (some centres not stated),94% (active),-8%,3%,95% (active),inactive,inactive,inactive,inactive
CCCCCCCCOc1ccc(N2C(N)=NC(N)=NC2(C)C)cc1,-6%,31%,-4%,100% (active),inactive,inactive,inactive,inactive
Cc1ccc(N)cc1-c1nc(NC2CC(C)(C)NC(C)(C)C2)nc2c1ccc(=O)n2-c1c(F)cccc1F,1%,0%,-5%,98% (active),inactive,inactive,inactive,inactive
CCCN1CCN(CC(O)CNC(=O)Nc2ccc(Cl)cc2)CC1 (configuration not stated),100% (active),6%,-3%,100% (active),inactive,inactive,inactive,inactive
CCc1c(CCNCC/C=C/CCNCCc2ccc(OC)c(OC)c2CC)ccc(OC)c1OC,7%,41%,3%,100% (active),inactive,inactive,inactive,inactive
CSc1ccc(NC(=O)Nc2cc(C)nc3ccccc23)cc1Br,66% (active),7%,-6%,101% (active),inactive,inactive,inactive,inactive
Cc1nc(N)nc(N)c1-c1ccc(Cl)cc1,0%,15%,-4%,96% (active),inactive,inactive,inactive,inactive
Cc1cccc2[nH]c(-c3ccc(-c4ccc(C(=O)NCCN5CCCC5)cc4)cc3)nc12,77% (active),25%,3%,101% (active),inactive,inactive,inactive,inactive
N#Cc1cc(C(=O)Nc2ccccc2)c(N)nc1SCC(=O)NC(c1ccccc1)c1cccs1 (configuration not stated),100% (active),34%,-1%,98% (active),inactive,inactive,inactive,inactive
COc1ccc2nccc([C@@H](O)CN3CCC(NCc4ccc5nsnc5c4)CC3)c2c1,64% (active),12%,3%,95% (active),inactive,inactive,inactive,inactive
CCOc1cccc(C(=O)Nc2nonc2-c2ccc(OC)c(OC)c2)c1,95% (active),11%,4%,92% (active),inactive,inactive,inactive,inactive
COc1cccc(C(=O)Nc2ccc(Nc3nc(C)cc(N(C)C)n3)cc2)c1OC,9%,-10%,-3%,90% (active),inactive,inactive,inactive,inactive
O=C(Nc1cccc(-c2nn3ncccc3c2-c2ccnc(Nc3cccc(C(F)(F)F)c3)n2)c1)c1c(F)cccc1F,68% (active),49%,-2%,97% (active),inactive,inactive,inactive,inactive
CCCCCC(C)NC[C@@H](O)[C@H](Cc1ccccc1)NC(=O)c1cc(NCC)cc(N2CCCCS2(=O)=O)c1 (some centres not stated),79% (active),3%,0%,98% (active),inactive,inactive,inactive,inactive

SMILES,growth inhibition [1],inhibition [2],inhibition [3],growth inhibition [4],outcome [5],outcome [6],outcome [7],outcome [8]
O=C(Nc1ccc(-c2nc3cc4ccccc4cc3[nH]2)cc1)c1cccc(Br)c1,89% (active),50% (active),-5%,101% (active),inactive,inactive,inactive,inactive
O=[N+]([O-])c1ccc(C=NNc2nc(Nc3ccccc3)nc(Nc3ccccc3)n2)o1,61% (active),5%,-4%,94% (active),inactive,inactive,inactive,inactive
FC(F)(F)c1ccc(N2CCCN(Cc3cccc(-c4ccccc4CNCc4ccc5c(c4)OCO5)c3)CC2)nc1,11%,23%,3%,87% (active),inactive,inactive,inactive,inactive
CC1CCCN(Cc2cc(Cl)cc(Cl)c2O)C1 (configuration not stated),77% (active),22%,5%,89% (active),inactive,inactive,inactive,inactive
Nc1cc2c(C3CCN(CC4CCN(C(=O)/C=C/c5ccc(Cl)c(Cl)c5)CC4)CC3)c[nH]c2cn1,94% (active),0%,-3%,101% (active),inactive,inactive,inactive,inactive
CCCCOc1cc(C)nc2ccc(NC(=O)COCC(=O)Nc3ccc4nc(C)cc(OCCCC)c4c3)cc12,28%,-11%,-3%,90% (active),inactive,inactive,inactive,inactive
COc1ccc(C2NCCc3c2[nH]c2ccccc32)cc1CN1CCN(c2ccc(F)cc2)CC1 (configuration not stated),56% (active),37%,-1%,97% (active),inactive,inactive,inactive,inactive
Cc1cccc2[nH]c(-c3ccc(-c4cccc(CN5CCN(CCN6CCOCC6)CC5)c4)s3)nc12,83% (active),33%,-2%,101% (active),inactive,inactive,inactive,inactive
Nc1c(Cl)cc(C(O)CNCCCCCOCCCc2ccc(O)c3ncccc23)cc1Cl (configuration not stated),12%,65% (active),-4%,90% (active),inactive,inactive,inactive,inactive
CO/C(=C\C=C\c1cc2cc(Cl)c(Cl)cc2[nH]1)C(=O)NCCCN1CCCC[C@@H]1C,83% (active),33%,1%,99% (active),inactive,inactive,inactive,inactive
Nc1nccc2ccc(OC3CCCCC3)cc12,41%,24%,-4%,98% (active),inactive,inactive,inactive,inactive
Cc1oc(-c2ccc(Cl)cc2)cc1C(=O)NCCC1CCN(CCCCCNC(=O)/C=C/c2ccc(Cl)c(Cl)c2)CC1,88% (active),100% (active),-4%,100% (active),inactive,inactive,inactive,inactive
CC1(C)N=C(N)N=C(N)N1OCCCO,-1%,27%,-2%,96% (active),inactive,inactive,inactive,inactive
COc1ccc(CN2CCC(CNCCc3c(Cl)cccc3Cl)CC2)cc1,69% (active),45%,-11%,98% (active),inactive,inactive,inactive,inactive
NC1=NC2(CCCCC2)N(OCCCCCCc2ccccc2)C(N)=N1,69% (active),73% (active),-2%,100% (active),inactive,inactive,inactive,inactive
Fc1cccc(C=NNc2ccnc3ccc(C(F)(F)F)cc23)c1,97% (active),-2%,-4%,100% (active),inactive,inactive,inactive,inactive
Cc1onc(-c2c(Cl)cccc2Cl)c1C(=O)NC1=NC(C)(C)ON1c1ccccc1,36%,6%,1%,97% (active),inactive,inactive,inactive,inactive
CN(CCc1ccccc1)c1ncc(-c2ccccc2CNCc2ccccc2O)cn1,94% (active),10%,-2%,99% (active),inactive,inactive,inactive,inactive
Cc1ccc(NC(=O)Nc2ccccc2F)cc1-c1ccc(C(=O)Nc2ccncc2)cc1,54% (active),36%,3%,99% (active),inactive,inactive,inactive,inactive
